Experimental data reported in PubChem BioAssay (NCATS).
Several values for one entry are separate records, joined by “and”; a condition that tells them apart may be missing. Equal entries are not always repeated. Records with an inconclusive call do not appear. Where a call stands in place of a potency, no number is given. Activity calls are given as the source filed them. Calls follow the shape of the dose curve; as a rule, active = well fitted inhibition curve with a large enough effect; inconclusive = small, poorly fitted or top-dose-only effect; inactive = flat fitted curve, though single readings scatter.

experiment: P-glycoprotein substrates identified in KB-8-5-11 adenocarcinoma cell line, qHTS therapeutic library screen (AID 1346987); conditions: KB-8-5-11 (P-gp overexpressing) viability, CellTiter-Glo, 72 h; series mostly up to 44.5 µM; also: nearly all actives have a fitted effect of over 65% in size
Method in brief: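 Luminescence from CellTiter-Glo, read 5 min after addition, quantified survival of KB-8-5-11 (P-gp-overexpressing) cells exposed to compounds for 72 h. AC50 was derived from concentration-response curves.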
Potency is read from the fitted curve at half-maximal effect.

Compound | Potency
Cc1cc2ncc(C(=O)NCC(C)(C)NCC(=O)N3CCC[C@H]3C#N)cn2n1 | inactive
Clc1ncoc1-c1c[nH]c2ccccc12 | inactive
CC(NC(=O)Cc1cc(F)cc(F)c1)C(=O)NC1C(=O)N(C)c2ccccc2-c2ccccc21 (centres undefined) | 14.6 µM (active)
O=C(c1c(F)ccc(NS(=O)(=O)N2CC[C@@H](F)C2)c1F)c1c[nH]c2ncc(-c3cnc(C4CC4)nc3)cc12 | inactive
CCCCCCCCCC(=O)O | inactive
Cc1ccc(/C(=C\CN2CCCC2)c2cccc(/C=C/C(=O)O)n2)cc1 | inactive
CC(=O)Nc1nc(C)c(-c2nc(N3CCCC(O)C3)no2)s1 (centres undefined) | 18.4 µM (active)
Cn1ccc(NC(=O)c2cc(Oc3ccc(C(=O)N4CCC4)c(F)c3)c3c(c2)OC(C)(C)C3)n1 | inactive
O=C(Nc1ccc(Cl)cc1)Nc1cccc(-c2cccc(N3CCCC3)n2)c1 | 20.6 µM (active)
NC(=O)N1CCC(CC(=O)N2CCC(C3c4ncc(Br)cc4CCc4cc(Cl)cc(Br)c43)CC2)CC1 (centres undefined) | 18.4 µM (active)
CC(C)(C)c1ccc(-c2nc3c(N4CCN(Cc5ccc6nccnc6c5)CC4)cccc3[nH]2)cc1 | 13 µM (active)
CC(=O)OC1C(O)CC2(C)C(CCC3(C)C2CC=C2C4C5(CCC(CO[C@@H]6O[C@H](CO)[C@@H](O)[C@H](O)[C@H]6O)(OC5=O)C4(C)O)C(O)CC23C)C1(C)C (some centres undefined) | inactive
CC#C[C@@H](CC(=O)O)c1ccc(OCc2cccc(-c3ccc(C(F)(F)F)cc3)c2)cc1 | inactive
Cc1[nH]c2ccccc2c1CCNCc1ccc(/C=C/C(=O)NO)cc1 | 0.366 µM (active)
CCNC1(C(N)=O)CCN(c2ncnc3c2nc(-c2ccccc2Cl)n3-c2ccc(Cl)cc2)CC1 | inactive
COc1ccc(-c2ccc3c(N4CCOCC4C)nc(N4CCOCC4C)nc3n2)cc1CO (centres undefined) | 0.0731 µM (active)
CCN(CC)C(=O)c1ccc(Nc2nc(OCC3CCCCC3)c3[nH]cnc3n2)cc1 | 18.4 µM (active)
N[C@@H](C(=O)N[C@H]1C(=O)N2C(C(=O)O)=C(Cl)CC[C@H]12)c1ccccc1 | inactive
CCCC(=O)O[C@]1(C(=O)COC(=O)CC)[C@@H](C)C[C@H]2[C@@H]3CCC4=CC(=O)C=C[C@]4(C)[C@@]3(F)[C@@H](O)C[C@@]21C | inactive
CNCc1cc(-c2ccccc2F)n(S(=O)(=O)c2cccnc2)c1 | inactive

Compound | Potency
CC(=O)N[C@@H](C=O)[C@H](O)[C@H](O)[C@@H](O)CO | inactive
C1=C/COCc2cc(ccc2OCCN2CCCC2)Nc2nccc(n2)-c2cccc(c2)COC/1 | 4.61 µM (active) and 7.31 µM (active)
CC(C)(C)NC(=O)[C@H]1CC[C@H]2[C@@H]3CC=C4C=C(C(=O)O)CC[C@]4(C)[C@H]3CC[C@]12C | inactive
CO[C@@H]1CC(OC2CCC3(C)C(CCC45CCC(C6=CC(=O)OC6)C(C)(CCC43)C5=O)C2)O[C@H](C)[C@@H]1O[C@@H]1O[C@H](CO[C@@H]2O[C@H](CO)[C@@H](O)[C@H](O)[C@H]2O)[C@@H](O)[C@H](O)[C@H]1O (some centres undefined) | 4.37 µM (active)
Cc1nnc(C[C@@H]2C=C(c3ccc(Cl)cc3)c3ccccc3-n3c(C)nnc32)o1 | 2.59 µM (active)
O=C(O)CC(O)(CC(=O)O)C(=O)O | inactive
COc1cc2ncnc(Nc3cccc(I)c3)c2cc1OC | 5.8 µM (active)
C[C@H]1C[C@H]2[C@@H]3CCC4=CC(=O)C=C[C@]4(C)[C@@]3(F)[C@@H](O)C[C@]2(C)[C@@]1(O)C(=O)CCl | inactive
COc1ccc(C2(N(C)C(=O)c3ccc(NC(=O)c4ccco4)cc3)CCOCC2)cc1 | inactive
C[C@H](Nc1cc2c(-c3ccc4c(c3)OCO4)noc2cn1)c1ccccc1 | inactive
C=C1C(=O)OC2/C=C(\CO)CC/C=C(\C=O)C(OC)C(OC(=O)C(C)CC)C12 (centres undefined) | inactive
O=C(Nc1ccc(C(O)(C(F)(F)F)C(F)(F)F)cc1)c1ccc(C(F)(F)F)cc1 | 18.4 µM (active)
O=C(CSc1nc2ccccc2c(=O)n1-c1ccccc1)Nc1ccc2c(c1)CCC2 | inactive
O=C(Nc1ccc(-c2ccc(Cl)c(Cl)c2)cc1)C1=C(O)c2ccccc2S(=O)(=O)N1 | inactive
CCOc1ccc(-n2c([C@@H](C)N(Cc3cccnc3)C(=O)Cc3ccc(OC(F)(F)F)cc3)nc3ncccc3c2=O)cc1 | inactive
C[C@@H](N[C@H]1CCCC[C@@H]1NC(=O)c1ccc(Cl)cc1)c1cccc2ccccc12 | 23.1 µM (active)
CCC(CC)(NC(=O)C(C)C)C(=O)N[C@@H](CCCN=C(N)N)C(=O)NC1(C(=O)NC(c2ccc(F)cc2)c2ccc(F)cc2)CCCC1 | inactive
CN(C)CCn1cc(-c2ccc(F)cc2)c(-n2cccc2)n1 | inactive
CN1CCC(NC(=O)c2cc(-c3c(O)cc(O)cc3Oc3ccc([N+](=O)[O-])cc3)on2)CC1 | 11.6 µM (active)
